“And” between values parts separate entries of the source, which are not always exact repeats. Identical values can stand only once.

The target of the first assay is Solute carrier family 2, facilitated glucose transporter member 1 (Homo sapiens) (UniProt P11166). Nature of the assay: ST_JUDE_LEISH: Cytotoxicity at 2uM final concentration against transgenic Leishmania Mexicana promastigotes LmGLUT1 that are glucose transport deficient and complemented with the human glucose transporter GLUT1. Activity is measured by DNA content using SYBR green in vitro. The format is functional.
Chain of Solute carrier family 2, facilitated glucose transporter member 1 (Homo sapiens) (P11166 whole entry): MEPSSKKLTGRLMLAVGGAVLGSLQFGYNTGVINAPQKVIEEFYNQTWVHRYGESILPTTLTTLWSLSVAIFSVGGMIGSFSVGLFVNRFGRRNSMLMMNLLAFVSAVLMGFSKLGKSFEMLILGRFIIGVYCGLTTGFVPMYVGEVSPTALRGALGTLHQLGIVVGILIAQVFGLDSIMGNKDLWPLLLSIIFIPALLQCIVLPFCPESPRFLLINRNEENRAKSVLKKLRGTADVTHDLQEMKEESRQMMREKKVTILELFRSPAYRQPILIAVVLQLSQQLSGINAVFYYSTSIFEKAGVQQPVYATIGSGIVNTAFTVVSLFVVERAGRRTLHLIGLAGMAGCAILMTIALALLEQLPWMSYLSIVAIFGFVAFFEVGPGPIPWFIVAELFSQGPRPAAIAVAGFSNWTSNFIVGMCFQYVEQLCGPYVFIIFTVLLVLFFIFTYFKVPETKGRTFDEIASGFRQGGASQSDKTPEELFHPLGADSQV
Turning to `CCc1ccc(CC(C)NCC(O)c2ccccc2)cc1` (stereo not drawn), the inhibition amounted to 1.06%.
The same measure, in the same setting: the value for `CC(C)/C(=C(/F)CN1C(=O)C(NC(=O)c2cc3ccccc3[nH]2)C(=O)N(c2ccccc2)c2ccccc21)c1ccccc1` (stereo not drawn) was -0.35%; that for `FC(F)(F)c1ccc(NC(=S)N2CCC(CN3CCC(c4c[nH]c5ccccc45)CC3)CC2)cc1` was -0.87%; that for `CCCCCc1cc(O)c2c(c1)OC(C)(C)c1ccncc1-2` was 0.55%.
Same read-out and setting: the value for `COC(=O)c1ccc(CC(C)NCC(O)c2cccc(I)c2)cc1` (stereo not drawn) was -0.53%.
Regarding `CC[C@H]1CN2CC[C@@H]1C[C@H]2[C@H](O)c1cc(N2CCC(CO)CC2)nc2ccc(OC)cc12`, the inhibition was found to be 1.5%.
Regarding `COc1cccc(O)c1CNCC(O)c1cccc(C(F)(F)F)c1` (stereo not drawn), the inhibition worked out at 0.43%.
Consider `CN(c1ccnc(Nc2ccc(CS(C)(=O)=O)cc2)n1)C1CCN(Cc2ccccc2)CC1`, for which the inhibition was found to be 2.04%.
Take `CN(C)c1cccc(NC(=O)N[C@H]2N=C(c3ccccc3)c3ccccc3N(CC(=O)N3CCCC3)C2=O)c1`: the inhibition is 2.85%.
In the case of `CC[C@H]1CN2CCc3cc(OC)c(OC)cc3[C@@H]2C[C@@H]1C[C@H]1NCCc2cc(OC)c(OC)cc21`, the inhibition was determined as 96.8%.
The same measure, in the same setting: the value for `CC(Cc1ccc(-c2nc3ccccc3[nH]2)cc1)NCC(O)c1cccc(C(F)(F)F)c1` (stereo not drawn) was 1.35%; that for `CC(=O)Nc1ccc(OCCN(CC(C)C)c2ccc(C#N)c(C(F)(F)F)c2)c(Cl)c1` was 3.54%; that for `CCCCCCCc1cc(O)c2c3c(c(=O)oc2c1)CN(C)CC3` was 10.7%.
The same measure, in the same setting: the result for `OC(CNC1CCCCC1)c1ccc(Cl)c(Cl)c1` (stereo not drawn) reads -1.03%.
Still for that read-out and setting: the result for `COCC(=O)N(Cc1ccccc1-c1cccc(CNCCc2ccccc2)c1)C1CCN(Cc2ccccc2)CC1` reads 0.81%; that for `COC(C(=O)OCCC1CCCN1C)(c1ccccc1)c1ccccc1` (stereo not drawn), -0.93%.
In the case of `CC(C)c1ccc(C=CC(=O)NC2CCC(CN3CCC(c4c[nH]c5ccccc45)CC3)CC2)cc1` (stereo not drawn), the inhibition was determined as 2.2%.
For `COCCNCc1cccc(-c2ccc(CN(C(=O)Nc3ccccc3)C3CCN(Cc4ccccc4)CC3)cc2)c1`, the inhibition stood at 2.81%.
Same read-out and setting: the result for `CN(c1cc(NC(=O)c2cccs2)ccn1)C1CCN(Cc2cccc(F)c2)CC1` reads 3.38%.
For the compound `Cc1nc(-c2ccc(-c3ccc(C(=O)Nc4ccc5c(c4)C4(CCNCC4)CO5)cc3)c(C)c2)no1`, the inhibition is 2.05%.
The same measure, in the same setting: the value for `CC[C@H]1CN2CC[C@@H]1C[C@H]2[C@H](O)c1cc(N2CCC(C)CC2)nc2ccc(OC)cc12` was 7.8%; that for `CC1(C)N=C(N)N=C(N)N1c1ccc([N+](=O)[O-])cc1` was 9.35%; that for `COc1ccc2[nH]cc(C3CC4CCC(C3)N4CCC3CCN(C(=O)/C=C/c4ccc(Cl)c(Cl)c4)CC3)c2c1` (stereo not drawn) was -0.2%.
Regarding `Cn1c(C2CC3CCC(C2)N3CC2CCC(NC(=O)/C=C/c3ccc(Cl)c(Cl)c3)CC2)nc2ccccc21` (stereo not drawn), the inhibition was found to be 4.11%.

In the next assay the target is Hexose transporter 1 (Plasmodium falciparum) (UniProt O97467). Nature of the assay: ST_JUDE_LEISH: Cytotoxicity at 2uM final concentration against transgenic Leishmania Mexicana promastigotes LmPfHT that are glucose transport deficient and complemented with the Plasmodium falciparum hexose transporter. Activity is measured by DNA content using SYBR green in vitro. The format is functional.
For `COc1ccc(C=CC(=O)N2CCC(CN3CCC(c4c[nH]c5ccccc45)CC3)CC2)cc1OC`, the inhibition is 0.91%.
Still for that read-out and setting: the result for `COc1cccc(C=CC(=O)NC2CCC(CN3CCC(c4c[nH]c5ccccc45)CC3)CC2)c1OC` (stereo not drawn) reads 2.37%.
Same read-out and setting: the value for `COc1ccc(CN2CCN(CCOC(c3ccccc3)c3ccccc3)CC2)c(O)c1` was 2.42%.
Same read-out and setting: the value for `NCc1ccc(-c2ccccc2CN(C(=O)Nc2ccccc2)C2CCN(Cc3ccccc3)CC2)cc1` was 1.83%; that for `N#Cc1ccc(N(CC(=O)NCCc2ccc(F)cc2)CC2CC2)c2ccccc12` was -0.59%; that for `COc1ccc(C(=O)C2CC2CN2CC=C(c3c[nH]c4cccc(Br)c34)CC2)cc1` (stereo not drawn) was 2.54%.
As to `COC(=O)/C=C/c1ccc(CC(C)NCC(O)c2cccc(Cl)c2)cc1` (stereo not drawn), the inhibition is -0.19%.
Same read-out and setting: the value for `S=C(NCC1CCCCC1)NC1CCC(CN2CCC(c3c[nH]c4ccccc34)CC2)CC1` (stereo not drawn) was 3.66%; that for `CC(Cc1ccc(S(=O)(=O)N(C(C)C)C(C)C)cc1)NCC(O)c1cccc(C(F)(F)F)c1` (stereo not drawn) was 2.53%.
Same read-out and setting: the result for `CC1(CCCCN2CC=C(c3c[nH]c4ccccc34)CC2)C(=O)Nc2ccccc21` (stereo not drawn) reads -0.08%.
For the compound `CCC(C)(C)NC(C)C(O)c1ccc(C(F)(F)F)cc1` (stereo not drawn), the inhibition amounted to 0.51%.
On to `O=C(/C=C/c1cccc(F)c1)NC1CCC(CN2CCC(c3c[nH]c4ccccc34)CC2)CC1` (stereo not drawn), for which the inhibition was -0.05% and 2.1%.
Still for that read-out and setting: the result for `Cc1ccc(CC(C)NCC(O)c2cccc([N+](=O)[O-])c2)cc1` (stereo not drawn) reads -0.33%.
The same measure, in the same setting: the value for `O=C(Cc1c(-c2ccccc2)[nH]c2ccccc12)NC1CCC(CN2CCC(c3c[nH]c4ccccc34)CC2)CC1` (stereo not drawn) was 4%; that for `CN(CC(=O)N1CCN(S(=O)(=O)c2cccc(Cl)c2)CC1CN1CCCC1)c1ccc(Cl)c(Cl)c1` (stereo not drawn) was 1.78%; that for `CCc1ccc(CC(C)NCC(O)c2ccccc2)cc1` (stereo not drawn) was 1.04%.
Same read-out and setting: the result for `CC(C)/C(=C(/F)CN1C(=O)C(NC(=O)c2cc3ccccc3[nH]2)C(=O)N(c2ccccc2)c2ccccc21)c1ccccc1` (stereo not drawn) reads -0.22%; that for `FC(F)(F)c1ccc(NC(=S)N2CCC(CN3CCC(c4c[nH]c5ccccc45)CC3)CC2)cc1`, -0.06%; that for `CCCCCc1cc(O)c2c(c1)OC(C)(C)c1ccncc1-2`, 0.66%.
Consider `COC(=O)c1ccc(CC(C)NCC(O)c2cccc(I)c2)cc1` (stereo not drawn), for which the inhibition is -1%.
As to `CC[C@H]1CN2CC[C@@H]1C[C@H]2[C@H](O)c1cc(N2CCC(CO)CC2)nc2ccc(OC)cc12`, the inhibition came to 1.17%.
Still for that read-out and setting: the value for `COc1cccc(O)c1CNCC(O)c1cccc(C(F)(F)F)c1` (stereo not drawn) was 0.5%; that for `CN(c1ccnc(Nc2ccc(CS(C)(=O)=O)cc2)n1)C1CCN(Cc2ccccc2)CC1` was 2.62%.
Still for that read-out and setting: the result for `CN(C)c1cccc(NC(=O)N[C@H]2N=C(c3ccccc3)c3ccccc3N(CC(=O)N3CCCC3)C2=O)c1` reads 2.62%; that for `CC[C@H]1CN2CCc3cc(OC)c(OC)cc3[C@@H]2C[C@@H]1C[C@H]1NCCc2cc(OC)c(OC)cc21`, 94%.
Same read-out and setting: the value for `CC(Cc1ccc(-c2nc3ccccc3[nH]2)cc1)NCC(O)c1cccc(C(F)(F)F)c1` (stereo not drawn) was -1.73%.
In the case of `CC(=O)Nc1ccc(OCCN(CC(C)C)c2ccc(C#N)c(C(F)(F)F)c2)c(Cl)c1`, the inhibition is 2.7%.
As for `CCCCCCCc1cc(O)c2c3c(c(=O)oc2c1)CN(C)CC3`, the inhibition amounted to 11.3%.
On the same count and under the same terms, the value for `OC(CNC1CCCCC1)c1ccc(Cl)c(Cl)c1` (stereo not drawn) was -0.96%; that for `COCC(=O)N(Cc1ccccc1-c1cccc(CNCCc2ccccc2)c1)C1CCN(Cc2ccccc2)CC1` was 0.92%; that for `COC(C(=O)OCCC1CCCN1C)(c1ccccc1)c1ccccc1` (stereo not drawn) was -0.75%.
Still for that read-out and setting: the result for `CC(C)c1ccc(C=CC(=O)NC2CCC(CN3CCC(c4c[nH]c5ccccc45)CC3)CC2)cc1` (stereo not drawn) reads 1.4%; that for `COCCNCc1cccc(-c2ccc(CN(C(=O)Nc3ccccc3)C3CCN(Cc4ccccc4)CC3)cc2)c1`, 0.8%.
Still for that read-out and setting: the value for `CN(c1cc(NC(=O)c2cccs2)ccn1)C1CCN(Cc2cccc(F)c2)CC1` was 3%; that for `Cc1nc(-c2ccc(-c3ccc(C(=O)Nc4ccc5c(c4)C4(CCNCC4)CO5)cc3)c(C)c2)no1` was 5.12%.
`CC[C@H]1CN2CC[C@@H]1C[C@H]2[C@H](O)c1cc(N2CCC(C)CC2)nc2ccc(OC)cc12`: the inhibition was determined as 9.59%.
On the same count and under the same terms, the result for `CC1(C)N=C(N)N=C(N)N1c1ccc([N+](=O)[O-])cc1` reads 8.47%; that for `COc1ccc2[nH]cc(C3CC4CCC(C3)N4CCC3CCN(C(=O)/C=C/c4ccc(Cl)c(Cl)c4)CC3)c2c1` (stereo not drawn), 1.01%.
On the same count and under the same terms, the value for `Cn1c(C2CC3CCC(C2)N3CC2CCC(NC(=O)/C=C/c3ccc(Cl)c(Cl)c3)CC2)nc2ccccc21` (stereo not drawn) was 3.19%.

The term inhibition denotes the drop in the measured response relative to a control, in per cent.

Values taken from ChEMBL document CHEMBL3433997, “St. Jude Leishmania screening dataset” (2016).
